Compounds with a hit are over-represented: about 4% of the library has one in this group of screens.
esBAF inh: Bmi1 luciferase reporter increase in mESCs, primary screen, esBAF inhibitor project, mouse ES cells, Bmi1 luciferase knock-in, single point. 24 h; 100% = twice the neutral-well signal. reporter increase, % at 12.5 µM. 350,000 compounds, 2% hits; in the data active = activation above about 40%; inconclusive = no clear call, values can overlap the other calls;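 note: a rise in the Bmi1 reporter signal indicates esBAF inhibition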
Wnt bcat act: Wnt/beta-catenin pathway activators, primary screen, cell-based, plate reader, single point. Wnt/beta-catenin reporter cell assay, activator. activation, % at 9.35 µM. 300,000 compounds, 1.2% hits; in the data active = activation above about 30%, passing the limit was not always enough; inconclusive = no clear call, values can overlap the other calls
MITF TRPM1 inh: inhibitors of MITF-dependent TRPM1 promoter reporter, primary screen, cell-based, SK-MEL-5, single point, luciferase | SK-MEL-5 TRPM1 promoter luciferase, 24 h | inhibition, % at 12.5 µM | 330,000 compounds, 0.83% hits | AID 488899, 2010;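 active = mean inhibition across replicates of 60% or more, whatever share of single replicates reaches that level; inconclusive = some that reach 60%, reason not given; inactive = mean inhibition across replicates below 60%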
MITF act: activators of MITF-driven TRPM1 promoter reporter, primary screen, cell-based, SK-MEL-5, luciferase, single point; SK-MEL-5 TRPM1-promoter luciferase, 24 h; % of positive control, neutral wells = 0; activation, % at 12.5 µM; 300,000 compounds, 0.75% hits; AID 588334, 2011;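 active = mean activation of at least 80% with every replicate also reaching 80%; inconclusive = mean reaches 80% but some replicate falls short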
EWS-Fli inh: EWS/Fli-driven NR0B1 reporter inhibitors, primary screen, A673 cells, NR0B1 luciferase, luminescence, MLPCN library | viability-normalised | inhibition, % at 12.6 µM | 350,000 compounds, 0.67% hits | AID 651661, 2012;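 active = mean inhibition of at least 50% after viability correction, with every replicate also passing that limit; inconclusive = mean reaches 50% but only one of two replicates passes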;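 note: firefly luciferase signal divided by Alamar Blue viability fluorescence both relative to DMSO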
PAX8 inh HTS: inhibitors of PAX8-driven TPO luciferase reporter, primary screen, RMG-I cells, single concentration; SteadyGlo, 24 h; inhibition, % at 12.6 µM; 360,000 compounds, 1.2% hits; AID 652154, 2013;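 active = mean replicate inhibition at least 60% with every replicate also reaching 60%; inconclusive = only one of the two criteria is met; inactive = mean below 60% and not all replicates reaching 60%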;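 note: luciferase light reporting Pax8 driven TPO promoter activity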
Hits are given with their value.

Results for COc1ccc(NC(=O)N(C)C[C@H]2OCCCC[C@H](C)Oc3ccc(NS(=O)(=O)c4ccc(Cl)cc4)cc3C(=O)N([C@H](C)CO)C[C@@H]2C)cc1 ?
esBAF inh: inactive; EWS-Fli inh: inactive; PAX8 inh HTS: inactive

What do the screens show for `O=C(Nc1ccc2c(c1)[C@@H]1C[C@H](CC(=O)N3CCc4ccccc4C3)O[C@@H](CO)[C@@H]1O2)c1ccc2c(c1)OCO2`?
esBAF inh: inactive; EWS-Fli inh: inactive; PAX8 inh HTS: inactive

How did Cc1ccc(S(=O)(=O)N(C)C[C@@H]2Oc3c(NS(=O)(=O)c4cn(C)cn4)cccc3C(=O)N([C@@H](C)CO)C[C@@H]2C)cc1 do in these assays?
esBAF inh: inactive; EWS-Fli inh: inactive; PAX8 inh HTS: inactive

How did COc1ccccc1-c1nnc(-c2ccc(C)cc2)o1 do in these assays?
Wnt bcat act: inactive; MITF TRPM1 inh: inactive; EWS-Fli inh: inactive; PAX8 inh HTS: inactive

How did Cn1cc(S(=O)(=O)CC(=O)Nc2ccc3c(c2)OCO3)c2ccccc21 do in these assays?
esBAF inh: inactive; MITF TRPM1 inh: inactive; MITF act: inactive

Results for Cc1nc(N2CCCCC2)c2c(-c3cccs3)csc2n1 ?
Wnt bcat act: inactive; MITF TRPM1 inh: inactive; MITF act: inactive; EWS-Fli inh: inactive; PAX8 inh HTS: inactive

Results for CC(=O)Nc1ccc(C(=O)COC(=O)c2c(C)noc2C)c(F)c1 ?
esBAF inh: inactive; Wnt bcat act: inactive; EWS-Fli inh: inactive; PAX8 inh HTS: inactive

What do the screens show for `CCOc1ccc2nc(NC(=O)Nc3ccccc3)sc2c1`?
MITF TRPM1 inh: inactive; MITF act: inactive

What do the screens show for `Fc1ccc2cnc(-c3ccccc3F)cc2c1`?
esBAF inh: 54; Wnt bcat act: inactive; MITF TRPM1 inh: inactive; MITF act: inactive; EWS-Fli inh: inactive; PAX8 inh HTS: inactive

How did COc1cccc(C(=O)CSc2nccn2C)c1 do in these assays?
esBAF inh: 44; Wnt bcat act: inactive; MITF TRPM1 inh: inactive; EWS-Fli inh: inactive; PAX8 inh HTS: inactive

What do the screens show for `O=C(Nc1nc2ccccc2[nH]1)c1cccc(Cl)c1`?
esBAF inh: inactive; Wnt bcat act: 31.6; MITF TRPM1 inh: inactive; EWS-Fli inh: inactive; PAX8 inh HTS: inactive

What do the screens show for `O=Cc1[nH]c2ccccc2c1N(C(=O)CCl)c1ccc([N+](=O)[O-])cc1`?
Wnt bcat act: inactive; MITF TRPM1 inh: inactive; EWS-Fli inh: inactive; PAX8 inh HTS: 90

Results for Cc1ccc(NC(=O)c2cnccn2)nc1 ?
esBAF inh: inactive; Wnt bcat act: inactive; MITF TRPM1 inh: inactive; MITF act: inactive; EWS-Fli inh: inactive; PAX8 inh HTS: inactive

How did O=S(=O)(c1ccc(Cl)c(Cl)c1)c1snnc1-c1ccccc1 do in these assays?
esBAF inh: inactive; MITF TRPM1 inh: 88; MITF act: inactive

How did COc1cc2c(c(OC)c1OC)C(=O)CC2 do in these assays?
Wnt bcat act: inactive; MITF TRPM1 inh: inactive; MITF act: inactive; EWS-Fli inh: inactive; PAX8 inh HTS: inactive

What do the screens show for `O=C(O)C[C@H]1CC[C@H]2[C@@H](COC[C@H](O)CN2S(=O)(=O)c2ccc(F)cc2)O1`?
esBAF inh: inactive

How did CC1(C)CC(N2CCN(Cc3ccccc3)CC2)=CC(=[N+]2CCCCC2)C1 do in these assays?
esBAF inh: inactive; Wnt bcat act: inactive; MITF TRPM1 inh: 67.1; MITF act: inactive; EWS-Fli inh: inactive; PAX8 inh HTS: 69.2

What do the screens show for `COc1ccc2c3c([nH]c2c1)[C@H](CO)N(Cc1ccccc1F)CC31CN(S(C)(=O)=O)C1`?
EWS-Fli inh: inactive

What do the screens show for `CCOc1ccc(-c2cnc3ccccc3n2)cc1`?
Wnt bcat act: inactive; MITF TRPM1 inh: inactive; EWS-Fli inh: 77; PAX8 inh HTS: inactive

Results for C/C(N)=C(/C#N)C(=O)CSc1nnc(Nc2ccccc2)s1 ?
Wnt bcat act: 39; MITF TRPM1 inh: inactive; MITF act: inactive; EWS-Fli inh: inactive; PAX8 inh HTS: inactive

High-throughput results as filed in PubChem.
